# Data from the supplement of paper PMC8728848.
# Shown is part of a subset that was picked to be rich in the strongest signals.
# B1: S100A12 (Homo sapiens), P80511 (protein)
# chain: MTKLEEHLEGIVNIFHQYSVRKGHFDTLSKGELKQLLTKELANTIKNIKDKAVIDEIFQGLDANQDEQVDFQEFISLVAIALKAAHYHTHKE
# Key:
# Assay in all cases: glycan array binding signal (z-score within array); higher = stronger binding
# Conditions in all cases: glycan notation: IUPAC condensed, linker removed
# [1] = biological target: Fuc(a1-2)Gal(b1-3)GalNAc(b1-3)Gal
# Procedure, shortened: (§1)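 Negative Z-scores can be read as non-binding. The Z-score is calculated within each array and then averaged across arrays of one protein sequence at different concentrations or buffers and across linkers. Arrays, 3228 in all, were curated from the Consortium for Functional Glycomics database and kept only where the protein sequence was available.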
# [2] = biological target: Fuc(a1-2)Gal(b1-3)GalNAc(b1-4)[Neu5Ac(a2-3)]Gal(b1-4)Glc
# Procedure, shortened: as §1
# Fuc(a1-2)Gal(b1-4)GlcNAc = biological target: Fuc(a1-2)Gal(b1-4)GlcNAc
# Procedure, shortened: as §1
# Fuc(a1-2)[Gal(a1-3)]Gal = biological target: Fuc(a1-2)[Gal(a1-3)]Gal
# Procedure, shortened: as §1
# [3] = biological target: Fuc(a1-2)[GalNAc(a1-3)]Gal(b1-4)[Fuc(a1-3)]GlcNAc
# Procedure, shortened: as §1
# [4] = biological target: Fuc(a1-2)[GalNAc(a1-4)]Gal(b1-4)GlcNAc
# Procedure, shortened: as §1
# Gal(a1-2)Gal = biological target: Gal(a1-2)Gal
# Procedure, shortened: as §1
# [5] = biological target: Gal(b1-3)[Fuc(a1-4)]GlcNAc(b1-3)Gal(b1-4)[Fuc(a1-3)]GlcNAc
# Procedure, shortened: as §1
# [6] = biological target: Gal(b1-4)GlcNAc(b1-3)Gal(b1-4)GlcNAc(b1-3)Gal(b1-4)GlcNAc
# Procedure, shortened: as §1
# [7] = biological target: Gal(b1-4)GlcNAc(b1-6)Gal(b1-4)GlcNAc(b1-6)GalNAc
# Procedure, shortened: as §1
# [8] = biological target: Gal(b1-4)GlcNAc(b1-6)GalNAc
# Procedure, shortened: as §1
# Gal3S(b1-3)GalNAc = biological target: Gal3S(b1-3)GalNAc
# Procedure, shortened: as §1
# Gal3S(b1-4)Glc6S = biological target: Gal3S(b1-4)Glc6S
# Procedure, shortened: as §1
# Gal3S(b1-4)GlcNAc6S = biological target: Gal3S(b1-4)GlcNAc6S
# Procedure, shortened: as §1
# Gal3S6S(b1-4)GlcNAc6S = biological target: Gal3S6S(b1-4)GlcNAc6S
# Procedure, shortened: as §1
# Gal4S6S(b1-4)GlcNAc = biological target: Gal4S6S(b1-4)GlcNAc
# Procedure, shortened: as §1
# Gal6S(b1-4)Glc6S = biological target: Gal6S(b1-4)Glc6S
# Procedure, shortened: as §1
# GlcA(b1-3)Gal = biological target: GlcA(b1-3)Gal
# Procedure, shortened: as §1
# [9] = biological target: GlcNAc(b1-2)Man(a1-3)[GlcNAc(b1-2)Man(a1-6)]Man(b1-4)GlcNAc(b1-4)GlcNAc
# Procedure, shortened: as §1
# [10] = biological target: GlcNAc(b1-4)GlcNAc(b1-4)GlcNAc(b1-4)GlcNAc(b1-4)GlcNAc(b1-4)GlcNAc
# Procedure, shortened: as §1
# GlcNAc(b1-6)GalNAc = biological target: GlcNAc(b1-6)GalNAc
# Procedure, shortened: as §1
# [11] = biological target: Man(a1-2)Man(a1-3)[Man(a1-6)]Man(a1-6)[Man(a1-2)Man(a1-3)]Man(b1-4)GlcNAc(b1-4)GlcNAc
# Procedure, shortened: as §1
# [12] = biological target: Neu5Ac(a2-3)Gal(b1-3)GalNAc(b1-3)Gal(b1-4)GlcNAc
# Procedure, shortened: as §1
# [13] = biological target: Neu5Ac(a2-3)Gal(b1-4)[Fuc(a1-3)]GlcNAc(b1-3)Gal
# Procedure, shortened: as §1
# [14] = biological target: Neu5Ac(a2-3)[Neu5Ac(a2-6)]GalNAc
# Procedure, shortened: as §1
# Neu5Gc(a2-6)GalNAc = biological target: Neu5Gc(a2-6)GalNAc
# Procedure, shortened: as §1
binder,measurement,setting,value
B1,glycan array binding signal (z-score),[1],1.87
same,glycan array binding signal (z-score),[2],-0.259
same,glycan array binding signal (z-score),Fuc(a1-2)Gal(b1-4)GlcNAc,-0.748
same,glycan array binding signal (z-score),Fuc(a1-2)[Gal(a1-3)]Gal,-0.758
same,glycan array binding signal (z-score),[3],-0.154
same,glycan array binding signal (z-score),[4],-0.766
same,glycan array binding signal (z-score),Gal(a1-2)Gal,0.006
same,glycan array binding signal (z-score),[5],-0.056
same,glycan array binding signal (z-score),[6],-0.226
same,glycan array binding signal (z-score),[7],-0.768
same,glycan array binding signal (z-score),[8],-0.528
same,glycan array binding signal (z-score),Gal3S(b1-3)GalNAc,0.207
same,glycan array binding signal (z-score),Gal3S(b1-4)Glc6S,2.45
same,glycan array binding signal (z-score),Gal3S(b1-4)GlcNAc6S,2.67
same,glycan array binding signal (z-score),Gal3S6S(b1-4)GlcNAc6S,2.83
same,glycan array binding signal (z-score),Gal4S6S(b1-4)GlcNAc,2.91
same,glycan array binding signal (z-score),Gal6S(b1-4)Glc6S,2.19
same,glycan array binding signal (z-score),GlcA(b1-3)Gal,0.368
same,glycan array binding signal (z-score),[9],1.79
same,glycan array binding signal (z-score),[10],-0.158
same,glycan array binding signal (z-score),GlcNAc(b1-6)GalNAc,-0.903
same,glycan array binding signal (z-score),[11],-0.256
same,glycan array binding signal (z-score),[12],-0.704
same,glycan array binding signal (z-score),[13],-0.943
same,glycan array binding signal (z-score),[14],0.727
same,glycan array binding signal (z-score),Neu5Gc(a2-6)GalNAc,-0.009
